Test [1] deals with Acetylcholinesterase (Homo sapiens) (UniProt P22303). Kind of test: Acetylcholinesterase (AChE) small molecule antagonists: colormetric cell-based qHTS assay (AID 1347395). Also: nearly all actives have a fitted effect of over 30% in size. Also: potency is read from the fitted curve at half-maximal effect. In a few lines: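 SH-SY5Y cells attached overnight, exposed to compound 30 min at 37 C, then given DTNB/acetylthiocholine; after 90 min at 37 C, colorimetric thiocholine read gives cellular AChE activity.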
A general note: In qHTS, concentration-response curves come from the screen itself.

Test [2] shares this target. In words: Acetylcholinesterase (AChE) small molecule antagonists: enzyme-based qHTS assay (AID 1347397). Also: nearly all actives have a fitted effect of over 55% in size. Also: potency is read from the fitted curve at half-maximal effect. The following applies: Potency: AChE enzyme activity inhibition; outcome: AChE enzyme activity inhibition. In a few lines:
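Absorbance-based detection of thiocholine with DTNB served as the read-out. Recombinant human AChE was exposed to compound for 30 min at RT before a 10 min RT incubation with acetylthiocholine.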

Test [3] shares this target. In words: Acetylcholinesterase (AChE) small molecule antagonists: fluorescence cell-based qHTS assay (AID 1347398). Also: nearly all actives have a fitted effect of over 50% in size. Also: potency is read from the fitted curve at half-maximal effect. Conditions: Potency: AChE activity; outcome: AChE activity. In a few lines:
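Fluorimetric cell-based assay: intact SH-SY5Y cells, 30 min compound preincubation at 37 C, acetylthiocholine substrate with thiol probe Thiolite Green, 40 min RT development, fluorescence 490/520 nm.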

Test [4] shares this target. In words: Acetylcholinesterase (AChE) small molecule antagonists: enzyme-based qHTS assay with human liver microsomes (AID 1347399). Also: nearly all actives have a fitted effect of over 60% in size. The following applies: Potency: qHTS inhibition; outcome: qHTS inhibition. In a few lines: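 Recombinant human AChE (50 mU/mL in the enzyme mix) and human liver microsomes (0.25 mg/mL final) were preincubated with compound and NADPH (0.25 mg/mL final) for 30 min at 37 C. Acetylthiocholine/DTNB was then added; thiocholine was read colorimetrically after 10 min at room temperature.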

Records with an inconclusive call do not appear. Some structures have more than one record in an assay (separate samples or runs), and their calls can disagree. Activity calls are given as the source filed them. Calls follow the shape of the full dose curve.
% is scaled to controls: 0 for no effect and ±100 for the full control effect.

Sequence of Acetylcholinesterase (Homo sapiens) (P22303 whole entry, looked up): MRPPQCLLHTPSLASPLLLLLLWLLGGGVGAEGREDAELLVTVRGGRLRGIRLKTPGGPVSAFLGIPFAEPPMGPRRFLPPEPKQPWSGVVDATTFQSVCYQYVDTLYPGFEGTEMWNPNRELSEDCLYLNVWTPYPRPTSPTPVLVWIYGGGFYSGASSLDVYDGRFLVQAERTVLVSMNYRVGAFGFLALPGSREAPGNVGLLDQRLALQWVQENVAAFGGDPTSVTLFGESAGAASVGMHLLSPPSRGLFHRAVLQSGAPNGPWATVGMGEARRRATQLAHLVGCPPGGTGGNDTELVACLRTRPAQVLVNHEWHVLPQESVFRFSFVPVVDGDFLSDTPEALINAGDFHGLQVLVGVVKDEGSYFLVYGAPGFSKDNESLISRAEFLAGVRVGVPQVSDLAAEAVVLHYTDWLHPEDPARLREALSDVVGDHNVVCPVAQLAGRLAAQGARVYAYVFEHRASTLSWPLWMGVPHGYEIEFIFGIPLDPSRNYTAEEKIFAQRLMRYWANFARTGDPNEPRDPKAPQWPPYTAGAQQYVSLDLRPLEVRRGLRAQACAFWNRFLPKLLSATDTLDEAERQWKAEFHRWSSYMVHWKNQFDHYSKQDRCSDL

As for `O=C(O)CCCCC1CCSS1` (stereo not given), the Potency result in test [1], in test [2], in test [3] and in test [4] was “inactive” each time.

As to `CC1(C)CC(OC(=O)CCCCCCCCC(=O)OC2CC(C)(C)NC(C)(C)C2)CC(C)(C)N1`, in test [1], the activity, negative = inhibition was -3.47% [at 23.6 µM] (inactive). Besides, the results for the activity change, negative = inhibition in test [2], in test [3] and in test [4] were 1.77% [at 23.6 µM] (inactive), -14.4% [at 23.8 µM] (inactive) and 0.16% [at 23.6 µM] (inactive), respectively.

Take `CCOC(=O)c1c(C)n(C)c2ccc(O)cc12`: the Potency result in test [1], in test [2], in test [3] and in test [4] was “inactive” in each case.

Regarding `CCCCCCCCCC(=O)OCC`, the Potency result in test [1], in test [2], in test [3] and in test [4] was “inactive” throughout.

Regarding `COC(c1ccccc1)(c1ccccc1)[C@H](Oc1nc(C)cc(C)n1)C(=O)O`, the Potency entry in test [1], in test [2], in test [3] and in test [4] was “inactive” throughout.

Turning to `Nc1ncnc2c1ncn2[C@@H]1O[C@H](COP(=O)(O)O)[C@@H](O)[C@H]1O`, the Potency result in test [1], in test [2], in test [3] and in test [4] was “inactive” throughout.

Regarding `CC(=O)OC[C@H]1O[C@@](COC(C)=O)(O[C@H]2O[C@H](COC(C)=O)[C@@H](OC(C)=O)[C@H](OC(C)=O)[C@H]2OC(C)=O)[C@@H](OC(C)=O)[C@@H]1OC(C)=O`, the Potency entry in test [1], in test [2], in test [3] and in test [4] was “inactive” each time.

Regarding `CC1=CC(=O)CC(C)(C)C1(O)/C=C/C(C)=C\C(=O)O` (stereo not given), the Potency result in test [1], in test [2], in test [3] and in test [4] was “inactive” in each case.

Regarding `CC(C)Cc1ccc(C(C)C(=O)O)cc1` (stereo not given), the Potency entry in test [1], in test [2], in test [3] and in test [4] was “inactive” in each case.

As to `Nc1cc(Cl)c(N)c(Cl)c1`, the Potency in test [1] is 79 µM (active) and inactive; in test [3], 55.9 µM (active) and inactive. Moreover, the Potency entry in test [2] and in test [4] was “inactive” each time.

As for `C=CCOC(=O)CC(C)C`, the Potency result in test [1], in test [2], in test [3] and in test [4] was “inactive” each time.

`O=C(c1ccccc1)c1ccc(O)cc1O`: the Potency entry in test [1], in test [2], in test [3] and in test [4] was “inactive” each time.

For `CC(C)CCCCCOC(=O)CCS`, the Potency entry in test [1], in test [2], in test [3] and in test [4] was “inactive” each time.

Turning to `CCC(=O)OCCC(C)CCC=C(C)C` (stereo not given), the Potency result in test [1], in test [2], in test [3] and in test [4] was “inactive” in each case.

In the case of `CC12CCCC=C1C(=O)OC2=O` (stereo not given), the Potency entry in test [1], in test [2], in test [3] and in test [4] was “inactive” in each case.

On to `CC1=CC[C@H](CC=O)C1(C)C`, for which the Potency entry in test [1], in test [2], in test [3] and in test [4] was “inactive” in each case.

As for `CC(C)(C)NC[C@H](O)COc1cccc2c1CCCC2=O`, the Potency entry in test [1], in test [2], in test [3] and in test [4] was “inactive” in each case.

On to `O=S(c1cc(Cl)cc(Cl)c1O)c1cc(Cl)cc(Cl)c1O`, for which the Potency result in test [1], in test [2], in test [3] and in test [4] was “inactive” throughout.

With `OC[C@H]1O[C@H](O[C@]2(CCl)O[C@H](CCl)[C@@H](O)[C@@H]2O)[C@H](O)[C@@H](O)[C@H]1Cl`, the Potency entry in test [1], in test [2], in test [3] and in test [4] was “inactive” in each case.

Regarding `CCOc1nc2cccc(C(=O)O)c2n1Cc1ccc(-c2ccccc2-c2nn[nH]n2)cc1`, the Potency result in test [1], in test [2], in test [3] and in test [4] was “inactive” in each case.

For the molecule `NC(=O)c1ccc([N+](=O)[O-])cc1`, the Potency result in test [1], in test [2], in test [3] and in test [4] was “inactive” each time.

In the case of `CCCc1cc(=O)[nH]c(=S)[nH]1`, the Potency result in test [1], in test [2], in test [3] and in test [4] was “inactive” throughout.

As for `Nc1c(I)cc(I)c(C(=O)N(CCC(=O)O)c2ccccc2)c1I`, the Potency result in test [1], in test [2], in test [3] and in test [4] was “inactive” each time.

`COCC(C)O` (stereo not given): the Potency result in test [1], in test [2], in test [3] and in test [4] was “inactive” throughout.

For the molecule `O=C(O)c1ccc(C(=O)O)c(C(=O)O)c1`, the Potency result in test [1], in test [2], in test [3] and in test [4] was “inactive” in each case.

Regarding `C[C@H]1C[C@H]2[C@@H]3CCC4=CC(=O)C=C[C@]4(C)[C@@]3(F)[C@@H](O)C[C@]2(C)[C@@]1(O)C(=O)CO`, the Potency entry in test [1], in test [2], in test [3] and in test [4] was “inactive” each time.

As to `Cc1cccc(O)c1`, the Potency entry in test [1], in test [2], in test [3] and in test [4] was “inactive” in each case.

As for `CCCc1ncc(C(=O)O)s1`, the Potency entry in test [1], in test [2], in test [3] and in test [4] was “inactive” throughout.

For the molecule `CCN1CCN(C(=O)N[C@@H](C(=O)N[C@@H]2C(=O)N3[C@@H]2SC(C)(C)[C@H]3C(=O)O)c2ccccc2)C(=O)C1=O`, the Potency result in test [1], in test [2], in test [3] and in test [4] was “inactive” each time.

In the case of `C=CCNC(N)=S`, the Potency entry in test [1], in test [2], in test [3] and in test [4] was “inactive” in each case.

With `CC(=O)SC[C@@H](C)C(=O)N1CCC[C@H]1C(=O)N[C@@H](Cc1ccccc1)C(=O)O`, the Potency result in test [1], in test [2], in test [3] and in test [4] was “inactive” throughout.

Take `C=CC(=O)OCC(CO)(COC(=O)C=C)COC(=O)C=C`: the Potency result in test [1], in test [2], in test [3] and in test [4] was “inactive” in each case.

For the molecule `Cc1cccc2ccccc12`, the Potency result in test [1], in test [2], in test [3] and in test [4] was “inactive” each time.

Regarding `CC1=CC[C@H]2C[C@@H]1C2(C)C`, the Potency result in test [1] and in test [4] was “inactive” throughout. For the same molecule, the Potency is 63.9 µM (active) and inactive in test [2]; 32 µM (active) and inactive in test [3].

`N[C@H]1CN(c2c(F)cc3c(=O)c(C(=O)O)cn(C4C[C@H]4F)c3c2Cl)CC12CC2` (stereo not given in full): the Potency result in test [1], in test [2], in test [3] and in test [4] was “inactive” in each case.

For `CC1CCC2CC1C2(C)C` (stereo not given), the Potency entry in test [1], in test [2], in test [3] and in test [4] was “inactive” each time.

Turning to `CCCC(C)CO` (stereo not given), the Potency result in test [1], in test [2], in test [3] and in test [4] was “inactive” in each case.

Turning to `CCCCCCCCCCCCCCCCCC(=O)OCC(CC)CCCC` (stereo not given), the Potency result in test [1], in test [2], in test [3] and in test [4] was “inactive” in each case.

As for `O=[N+]([O-])c1cccc(S(=O)(=O)O)c1`, the Potency entry in test [1], in test [2], in test [3] and in test [4] was “inactive” throughout.

On to `CC(=O)OCC=C(C)C`, for which the Potency result in test [1], in test [2], in test [3] and in test [4] was “inactive” in each case.

On to `NC(=O)NNC(N)=O`, for which the Potency result in test [1], in test [2], in test [3] and in test [4] was “inactive” throughout.

In the case of `O=Cc1ccc(Cl)c(Cl)c1`, the Potency result in test [1], in test [2], in test [3] and in test [4] was “inactive” throughout.

As for `Oc1cccc(O)c1`, the Potency entry in test [1], in test [2], in test [3] and in test [4] was “inactive” throughout.

For the molecule `CC/C=C\C/C=C\C/C=C\CCCCCCCC(=O)OCC`, the Potency result in test [1], in test [2], in test [3] and in test [4] was “inactive” each time.

Turning to `CCC/C=C/C=O`, the Potency result in test [1], in test [2], in test [3] and in test [4] was “inactive” in each case.

`CCOC(=O)[C@H](CCc1ccccc1)N[C@@H](C)C(=O)N(CC(=O)O)C1Cc2ccccc2C1`: the Potency entry in test [1], in test [2], in test [3] and in test [4] was “inactive” in each case.

Regarding `C=CC(C)(C)CC(=O)OC`, the Potency entry in test [1], in test [2], in test [3] and in test [4] was “inactive” in each case.

In the case of `OCC(CO)(CBr)CBr`, the Potency result in test [1], in test [2], in test [3] and in test [4] was “inactive” each time.

`c1ccc(CNCCNCc2ccccc2)cc1`: the Potency result in test [1], in test [2], in test [3] and in test [4] was “inactive” in each case.

For `CCS(=O)(=O)c1ccc(OC)c(C(=O)OC)c1`, the Potency entry in test [1], in test [2], in test [3] and in test [4] was “inactive” throughout.

With `CCCC[O][Al]([O]CCCC)[O]CCCC`, the Potency result in test [1], in test [2], in test [3] and in test [4] was “inactive” throughout.

Consider `CCC(C)c1cc([N+](=O)[O-])cc([N+](=O)[O-])c1OC(=O)OC(C)C` (stereo not given), for which the Potency result in test [1], in test [2], in test [3] and in test [4] was “inactive” in each case.

Take `CCN(CC)c1ccc(C(=C2C=CC(=[N+](CC)CC)C=C2)c2ccc(S(=O)(=O)O)cc2S(=O)(=O)[O-])cc1`: the Potency result in test [1], in test [2], in test [3] and in test [4] was “inactive” throughout.

With `Nc1ccc(O)c([N+](=O)[O-])c1`, the Potency result in test [1], in test [2], in test [3] and in test [4] was “inactive” in each case.

Turning to `COc1ccc(/C(C)=C/C(=O)O)c(OC)c1`, the Potency result in test [1], in test [2], in test [3] and in test [4] was “inactive” in each case.

For the molecule `CC(C)CC(C)O` (stereo not given), the Potency result in test [1], in test [2], in test [3] and in test [4] was “inactive” in each case.

Take `CCCC(C)C`: the Potency entry in test [1], in test [2], in test [3] and in test [4] was “inactive” each time.

In the case of `COc1cc(C(=O)NS(=O)(=O)c2ccccc2C)ccc1Cc1cn(C)c2ccc(NC(=O)OC3CCCC3)cc12`, the Potency result in test [1], in test [2], in test [3] and in test [4] was “inactive” each time.

Turning to `C=C(C)C1CC=C(C)C(=O)C1` (stereo not given), the Potency entry in test [1], in test [2], in test [3] and in test [4] was “inactive” each time.

Take `COC(=O)C1=C(C)NC(C)=C(C(=O)OCCc2ccc(N3CCN(C(c4ccccc4)c4ccccc4)CC3)cc2)C1c1cccc([N+](=O)[O-])c1` (stereo not given): the Potency entry in test [1], in test [2], in test [3] and in test [4] was “inactive” throughout.

These data come from PubChem BioAssay (Tox21).
